Shown are actives, neighbours in structure and some others; about 5.1% of the full set was active somewhere.
S1P4 ag: agonists of human S1P4 receptor | S1P4-expressing cell line, agonist reporter assay | activation, % at 4.98 µM | O95977 | actives 0.35% (n = 220,000) | AID 1509; in the data active = activation above about 11%;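 note: 0% = DMSO vehicle and 100% = reference agonist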
RAM network inh: yeast RAM network inhibition; actives 1.8% (n = 190,000); S. cerevisiae dse1pr::URA3 reporter, 5-FOA growth OD615, 2 d; analog-sensitive cbk1-as2 kinase mutant strain; inhibition, % at 50 µM;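 active = inhibition above a set limit, 3 SD over mean compound inhibition, cut at about 8.4% in these data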;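 note: 0% = DMSO-only wells with no growth and 100% = 10 µM 1-NA-PP1 full growth; inhibition rescues growth on 5-FOA so higher OD means more RAM inhibition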
S1P4 antagonist: human S1P4 receptor antagonism; O95977; S1P4-expressing cells, antagonist mode, reporter read-out; inhibition, % at 4.98 µM; actives 0.26% (n = 220,000); in the data active = inhibition above about 29%;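 note: 0% = wells stimulated with agonist and 100% = vehicle wells without agonist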
ROMK primary: human ROMK K+ channel modulation, primary screen; P48048; actives 2% (n = 130,000); Tet-inducible ROMK, thallium flux fluorescence; actives lie on both sides; AID 1918; B-score at 10 µM;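 active = signal ratio slope over the read window, or its plate-corrected B-score, at least 3 SD from the plate mean, either direction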;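 note: B-score of the F/F0 ratio slope over 7 to 12 s after thallium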
Target sequence (P48048 whole entry, looked up): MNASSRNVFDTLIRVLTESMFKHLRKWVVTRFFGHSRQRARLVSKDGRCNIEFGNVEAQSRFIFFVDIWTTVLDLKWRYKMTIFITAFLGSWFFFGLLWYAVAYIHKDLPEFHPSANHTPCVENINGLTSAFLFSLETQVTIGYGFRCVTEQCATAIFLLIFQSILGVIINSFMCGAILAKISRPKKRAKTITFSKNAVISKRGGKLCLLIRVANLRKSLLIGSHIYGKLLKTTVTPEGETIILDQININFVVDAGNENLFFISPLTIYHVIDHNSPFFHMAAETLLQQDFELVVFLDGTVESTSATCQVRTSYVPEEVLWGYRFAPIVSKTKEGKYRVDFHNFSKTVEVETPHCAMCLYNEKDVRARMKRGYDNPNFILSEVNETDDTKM
Cl transport mod: KCC2 (human) Cl- transport modulation; KCC2 cells, thallium flux FluoZin-2 fluorescence; B-score of Tl+ flux slope (higher = more flux/activation; lower = inhibition) at 10 µM; actives 2.2% (n = 190,000); AID 1456;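 active = thallium flux slope and its plate-corrected score both differing from the plate sample mean at a set confidence after two filtering rounds, in either direction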;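 note: slope of fluorescence scaled to starting intensity during 10 to 20 s after thallium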
S1P3 antag: S1P3 (human) receptor antagonism. Q99500. CHO S1P3 NFAT-BLA reporter, FRET fluorescence, antagonist mode. inhibition, % at 4.98 µM. actives 0.27% (n = 170,000). AID 485;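 active = inhibition above the plate cutoff, the mean inhibition of test wells on that plate plus 3 SD, cut at about 28% in these data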;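 note: cells challenged with S1P at its EC80 of 0.8 µM; blue over green emission ratio from cleaved BLA substrate after 4 h stimulation; 0% = S1P-stimulated wells and 100% = unstimulated DMSO-only wells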
* hit, by the source's call; nt = not tested or not shown.

SMILES	S1P4 ag	RAM network inh	S1P4 antagonist	ROMK primary	Cl transport mod	S1P3 antag
COCCN(Cc1ccco1)C(=O)Cn1ncc2c(=O)oc3ccccc3c21	0	nt	-6	nt	-0.56	-18
O=c1c2sccc2n(Cc2ccc(F)cc2)c(=O)n1-c1ccc(F)cc1	2	10*	-13	0.2	0.56	-6
CCCNC(=O)CSc1nc2[nH]ncc2c(=O)[nH]1	0	1	-2	0.19	0.14	4
CCN1C(=O)C2(C(C(=O)c3cc4ccccc4o3)=C(O)C(=O)N2CCCN2CCOCC2)c2ccccc21 (centres undefined)	-2	nt	4	nt	-0.29	-19
O=C1CCCC(=O)C1=Cc1c[nH]c2ccccc12	0	2	1	-4.1*	-2	nt
CCOC(=O)C(=O)N1CCC(C(=O)OCC)CC1	1	nt	-2	nt	0.74	1
Oc1ccccc1/C=N/n1c2ccccc2c2ccccc21	1	9.7*	6	nt	nt	nt
Cc1cc(C)c2nc(-c3ccccn3)cc(C(=O)NCCc3ccc(S(N)(=O)=O)cc3)c2c1	1	10*	-10	0.96	0.77	4
CC(C)c1nc2sc3c(=S)nc[nH]c3c2c2c1CCC2	-2	nt	-2	5.2*	159*	-17
COc1ccc(NC(=O)c2cc([N+](=O)[O-])ccc2O)cc1	0	2	3	4.5*	-3.3*	-1
C=CCSc1nc2ccccc2n1C(=O)/C=C/c1ccc(OC)c(OC)c1	0	6	-8	nt	0.55	nt
Cc1ccc(NC(=O)c2oc3ccc(S(=O)(=O)N4CCOCC4)cc3c2C)c(C)c1	1	9.4*	-4	1.1	1.3	0
CCOC(=O)C1(Cc2ccc(OC)cc2)CCN(C(=O)[C@@H]2CCCN2C(C)=O)CC1	0	nt	1	nt	-0.83	11
Fc1ccc(C2N(c3ccccc3)C(=S)N3CCCN23)cc1 (centres undefined)	-1	nt	12	0.32	-1.7	20
CCCCNC(=O)COC(=O)c1ccc(F)cc1Cl	1	2	-14	-0.062	1	-10
CSC1=NCCN1C(=O)c1ccc(S(=O)(=O)N2CCCCC2)cc1	166*	2	-6	nt	-0.1	4
FC(F)(F)c1cccc(-c2ccn3ncnc3n2)c1	0	0	-19	-0.16	0.8	2
CC1CCCN(S(=O)(=O)c2ccc(NC(=O)CN3CCN(C)CC3)cc2)C1 (centres undefined)	-1	1	4	nt	-1	-27
COc1ccc(Nc2sc(C(=O)Nc3cccc(Cl)c3)c(N)c2C(=O)Nc2ccccc2OC)cc1	0	9.7*	-16	0.32	-0.73	2
O=C(COc1ncnc2ccccc12)c1ccc(Cl)cc1	2	1	1	1.1	0.12	-5
Cc1cccc(OCC(=O)Nc2ccc(C(=O)c3ccc(C(=O)O)cc3)cc2)c1	-1	4	1	-0.73	-0.17	5
N#CCC(=O)N/N=C/c1ccccc1Cl	1	3	12	0.39	-1.1	5
O=C(C[n+]1cccc(NC(=O)c2ccccc2)c1)c1ccc(NC(=O)c2ccccc2)cc1	2	11*	-2	-1.3	-1	nt
CN1CCN(NC(=O)c2cc(-c3cccc(Cl)c3)nc3ccccc23)CC1	2	1	-1	nt	0.49	-2
O=C(c1ccco1)n1nc(-c2ccc(Cl)cc2)nc1NCc1ccco1	0	9.4*	-25	0.29	0.026	-26
SMILES	S1P4 ag	RAM network inh	S1P4 antagonist	ROMK primary	Cl transport mod	S1P3 antag
O=C(c1ccc(F)cc1)C1CCN(CCn2c(=S)[nH]c3ccccc3c2=O)CC1	-1	nt	5	nt	7*	6
Cc1ccc(/C=C/C(=O)N2CCCC(C(N)=O)C2)o1 (centres undefined)	1	nt	3	nt	-0.49	-14
COC(=O)/C=C1/SC(=NC(=O)c2ccccc2)NC1=O	-1	-1	-24	nt	0.65	-18
Cc1c(N=Nc2c(-c3ccc([N+](=O)[O-])cc3)[nH]n(C(N)=S)c2=O)cccc1[N+](=O)[O-]	1	11*	-2	-1.7	-0.95	0
N#C/C(=C(/O)COC(=O)c1ccc(C#N)cc1)c1nc2ccccc2s1	1	4	-19	-1.6	-2.7	0
COc1ccc2cc3cc(C(=O)NCc4ccc5c(c4)OCO5)oc3nc2c1	0	0	-31	nt	-0.12	-7
CSCCC(NC(=O)c1ccc(Cl)cc1)C(=O)OCC(=O)Nc1cc(Cl)ccc1C (centres undefined)	1	10*	-1	-1.2	-1.6	-9
CCOc1ccc2nc(/N=C/c3c(C)[nH]n(-c4ccc(C)cc4)c3=O)sc2c1	0	1	-3	0.26	69*	-1
NC(=O)CC(NC(=O)c1cccc(Br)c1)c1ccc(NCCN2CCOCC2)c([N+](=O)[O-])c1 (centres undefined)	nt	nt	nt	nt	1.9	nt
O=C(CN1c2ccccc2Sc2ccccc21)NNC(=S)Nc1ccc(Cl)cc1Cl	-1	11*	-7	nt	0.17	nt
Cc1cc(NC(=O)c2ccc(S(=O)(=O)N3CCOCC3)cc2)nc2c1c(=O)oc1ccccc12	2	2	-10	-0.047	nt	nt
O=C(NCc1cccnc1)C(=O)N/N=C/c1ccccc1[N+](=O)[O-]	-2	4	-3	0.35	0.25	-12
COc1ccccc1N(CC(=O)NC1CCCC1)C(=O)c1oc(C(C)(C)C)cc1C	-1	1	-69	-0.99	nt	17
O=C(NNC(=O)C1[C@H]2CCCC[C@@H]12)NC1CCCCC1 (some centres undefined)	-2	0	-10	-0.85	0.43	7
CC(C)Sc1nc2ncnc(N)c2[nH]1	0	0	-11	0.75	1.2	-18
O=C(Nc1ccccc1N1CCOCC1)c1cccc(NS(=O)(=O)c2ccc(F)c(F)c2)c1	-1	6	-17	-0.45	0.18	-8
C1CC(CN2CCOCC2)CN(Cc2nc(CC3CC3)no2)C1 (centres undefined)	0	1	-8	0.097	0.78	-9
CCC(C(=O)OCC(=O)Nc1cc(Cl)cc(Cl)c1)c1ccccc1 (centres undefined)	1	11*	-14	-0.1	nt	-28
CCOc1ccc(C(=O)Nc2ccc3c(c2)OCCO3)cc1OC	2	8.5*	-6	nt	-0.6	-3
Cc1ccc(NC(=S)c2nc3ccccc3[nH]2)c(C)c1	1	0	-5	1.2	65*	-9
Cn1c(SCc2ccccn2)nc2c1c(=O)[nH]c(=O)n2C	0	nt	-13	nt	0.65	2
CC(=O)Nc1ccc(C)c(NS(=O)(=O)c2cccc(C(F)(F)F)c2)c1	0	nt	-16	nt	nt	-6
COCCNc1nnc(SCC(=O)c2ccc3c(c2)OCO3)s1	1	3	-4	0.87	nt	nt
O/C(=C\Sc1nnc(Cc2ccccc2)o1)c1ccc(Br)cc1	1	1	-15	0.081	nt	81*
CN(C(=O)c1ccc(OC2CCN(CCc3ccccc3)CC2)cc1)C1CCCCC1	0	1	0	-1.2	0.087	-3
